From PubChem BioAssay (NCI)
The panel holds about 79,000 compounds, 15% with a hit somewhere; the sample as a whole holds those more often. Unmarked numbers belong to inactive results. Activity calls are given as the source filed them. Rule as the data show it: active = growth inhibition above about 70%; inactive = the rest.

Columns and labels:
[1] = NCI Yeast Anticancer Drug Screen. Data for the rad50 strain (AID 155);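 also: 0% = growth of vehicle-only cultures of the same strain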; settings: S. cerevisiae rad50 strain growth inhibition, hits give high values
In short: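 Inhibition values express reduced yeast growth in compound-treated cultures relative to vehicle-treated controls.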

[2] = NCI Yeast Anticancer Drug Screen. Data for the mec2-1 strain (AID 157); settings: S. cerevisiae mec2-1 strain, hits give high values
In short: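 Readout is yeast growth inhibition, normalised to vehicle-treated controls, in the mec2-1 strain exposed to compound.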

[3] = NCI Yeast Anticancer Drug Screen. Data for the sgs1 mgt1 strain (AID 161);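 also: 0% = growth of cultures given vehicle only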; settings: S. cerevisiae sgs1 mgt1 strain, hits give high values
In short: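 Percent growth inhibition was derived by comparing compound-exposed mutant yeast with vehicle-exposed cultures. The strain carries alterations in DNA damage repair.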

[4] = NCI Yeast Anticancer Drug Screen. Data for the cln2 rad14 strain (AID 165);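 also: 0% = growth equal to vehicle treated cultures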; settings: S. cerevisiae cln2 rad14 strain, hits give high values
In short: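 Relative to vehicle controls, growth inhibition of compound-treated cln2 rad14 yeast was recorded.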

[5] = NCI Yeast Anticancer Drug Screen. Data for the bub3 strain (AID 167); settings: S. cerevisiae bub3 mutant strain, hits give high values
In short: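 Steps: expose the mutant yeast strain to compound; grow alongside vehicle-treated cultures; measure growth; express inhibition against the vehicle cultures.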

[6] = NCI Yeast Anticancer Drug Screen. Data for the mlh1 rad18 strain (AID 175); settings: S. cerevisiae mlh1 rad18 strain growth inhibition, hits give high values
In short: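 Test agents were incubated with a yeast strain of defined genotype (DNA damage repair defect). Inhibition of growth was derived by comparison with vehicle-exposed cultures.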

[7] = at 5.0 µM (retest, dose inferred, filed as 0.5)
[8] = at 50.0 µM (retest, dose inferred, filed as 5.0)

| Structure (SMILES) | growth inhibition [1, 7] | growth inhibition [1, 8] | growth inhibition ([1]; at 50.0 µM) | growth inhibition [2, 7] | growth inhibition [2, 8] | growth inhibition ([2]; at 50.0 µM) | growth inhibition [3, 7] | growth inhibition [3, 8] | growth inhibition ([3]; at 50.0 µM) | growth inhibition [4, 7] | growth inhibition [4, 8] | growth inhibition ([4]; at 50.0 µM) | growth inhibition [5, 7] | growth inhibition [5, 8] | growth inhibition ([5]; at 50.0 µM) | growth inhibition [6, 7] | growth inhibition [6, 8] | growth inhibition ([6]; at 50.0 µM) |
| --- | --- | --- | --- | --- | --- | --- | --- | --- | --- | --- | --- | --- | --- | --- | --- | --- | --- | --- |
| COc1cc(C2C(Cl)C(=O)N2NC(=O)c2ccccc2O)cc(OC)c1OC (configuration not stated) | -8% | 77% (active) | 76.3% (active) | -10% | 70% (active) | 70.5% (active) | 1% | 81% (active) | 78.8% (active) | -2% | 40% | 35.2% | -11% | 48% | 80.8% (active) | 6% | 87% (active) | 78.8% (active) |
| CC1(C)OC(C(COC(=O)c2ccc([N+](=O)[O-])cc2)OS(=O)(=O)c2ccc([N+](=O)[O-])cc2)C(C(SCc2ccccc2)SCc2ccccc2)O1 (configuration not stated) | 12% | 97% (active) | 43.6% | 1% | 99% (active) | 33.5% | 4% | 98% (active) | 46.6% | -9% | 92% (active) | 7.75% | -2% | 99% (active) | 15.3% | 8% | 98% (active) | 67% |
| Oc1c(Br)cc(Br)cc1C=Nc1ccc(Br)cc1 | 68% | 98% (active) | 80.8% (active) | 55% | 99% (active) | 91.5% (active) | 72% (active) | 98% (active) | 89.6% (active) | 44% | 99% (active) | 89.2% (active) | 73% (active) | 99% (active) | 89% (active) | 88% (active) | 98% (active) | 87.1% (active) |
| CN1C/C(=C\c2ccc(Cl)cc2)C(=O)/C(=C/c2ccc(Cl)cc2)C1 | 78% (active) | 98% (active) | 87.2% (active) | 73% (active) | 99% (active) | 88.5% (active) | 79% (active) | 99% (active) | 91% (active) | 78% (active) | 97% (active) | 88% (active) | 84% (active) | 97% (active) | 87.8% (active) | 83% (active) | 98% (active) | 85.2% (active) |
| O=C(Nc1ccccc1C(=O)O)c1ccccc1 | -7% | 50% | 44% | 2% | -6% | 23.5% | -5% | -22% | 79.7% (active) | -2% | -14% | -11.6% | -14% | 30% | 36% | -7% | 23% | 78.2% (active) |
| CC1(C)OC2C(CO)OC(n3ncc(=S)[nH]c3=O)C2O1 (configuration not stated) | -4% | 28% | -10.5% | -8% | 6% | 10.7% | 4% | 45% | -1.45% | -1% | 45% | -1.95% | 6% | 15% | 71% (active) | -1% | 30% | -24.9% |
| C=CC[C@]1(C(C)Cc2ccc(OC)c(OC)c2)C[C@@H](OC)C=CC1=O (some centres not stated) | -7% | 89% (active) | 88% (active) | 8% | 89% (active) | 93% (active) | 0% | 85% (active) | 88.8% (active) | 13% | 86% (active) | 88.5% (active) | 7% | 92% (active) | 89.5% (active) | -1% | 92% (active) | 96% (active) |
| CCOC(=O)C1C(c2cccc(OC)c2O)c2cc3c(cc2OC1(C)N1CCCC1)OCO3 (configuration not stated) | -3% | 21% | 31.2% | 1% | 15% | 16.4% | -2% | 39% | 34.5% | -5% | -4% | 2.55% | 1% | 25% | 24.9% | -4% | 27% | 50.5% |
| CC(=O)O[C@@H]1c2c(c3c(=O)c4cccc(O)c4c(=O)c=3c2=[N+]=[N-])[C@H](OC(C)=O)[C@@H](OC(C)=O)[C@]1(C)O | 99% (active) | 99% (active) | 92% (active) | 99% (active) | 99% (active) | 93.7% (active) | 99% (active) | 99% (active) | 93% (active) | 99% (active) | 99% (active) | 91.3% (active) | 98% (active) | 99% (active) | 91.4% (active) | 99% (active) | 99% (active) | 91.6% (active) |
